About 79,000 compounds went through this panel and 15% of them were active in at least one assay; those are over-represented in the sample as a whole. Unmarked numbers belong to inactive results. Active and inactive are the calls of the source. Rule as the data show it: active = growth inhibition above about 70%; inactive = the rest.
Columns and labels:
[1] = NCI Yeast Anticancer Drug Screen. Data for the rad50 strain (AID 155);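 also: 0% = growth of vehicle-only cultures of the same strain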; conditions: S. cerevisiae rad50 strain growth inhibition; at 50.0 µM; hits give high values
Procedure, shortened: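 Yeast carrying a defined DNA repair defect were exposed to test compounds, and growth was compared with vehicle-treated controls to give percent inhibition.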

[2] = NCI Yeast Anticancer Drug Screen. Data for the mec2-1 strain (AID 157); conditions: S. cerevisiae mec2-1 strain, at 50.0 µM, hits give high values
Procedure, shortened: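 Readout is yeast growth inhibition, normalised to vehicle-treated controls, in the mec2-1 strain exposed to compound.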

[3] = NCI Yeast Anticancer Drug Screen. Data for the sgs1 mgt1 strain (AID 161);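 also: 0% = growth of cultures given vehicle only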; conditions: S. cerevisiae sgs1 mgt1 strain, at 50.0 µM, hits give high values
Procedure, shortened: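 This yeast growth screen uses a strain with defined DNA-repair lesions; compound-treated growth is compared with vehicle-treated growth.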

[4] = NCI Yeast Anticancer Drug Screen. Data for the cln2 rad14 strain (AID 165);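 also: 0% = growth equal to vehicle treated cultures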; conditions: S. cerevisiae cln2 rad14 strain, at 50.0 µM, hits give high values
Procedure, shortened: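 Relative to vehicle controls, growth inhibition of compound-treated cln2 rad14 yeast was recorded.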

[5] = NCI Yeast Anticancer Drug Screen. Data for the bub3 strain (AID 167); conditions: S. cerevisiae bub3 mutant strain, at 50.0 µM, hits give high values
Procedure, shortened: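 Compounds were applied to a genetically altered yeast strain carrying a cell-cycle control defect. Growth inhibition was scored against vehicle-treated controls.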

[6] = NCI Yeast Anticancer Drug Screen. Data for the mlh1 rad18 strain (AID 175); conditions: S. cerevisiae mlh1 rad18 strain growth inhibition; at 50.0 µM; hits give high values
Procedure, shortened: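 Test agents were incubated with a yeast strain of defined genotype (DNA damage repair defect). Inhibition of growth was derived by comparison with vehicle-exposed cultures.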

| Structure (SMILES) | growth inhibition [1] | growth inhibition [2] | growth inhibition [3] | growth inhibition [4] | growth inhibition [5] | growth inhibition [6] |
| --- | --- | --- | --- | --- | --- | --- |
| CCCNc1nc(Cl)nc2c1cnn2C | 7.6% | -8.4% | 9.5% | 1.25% | 14.4% | 6.95% |
| COC1OC2COC(c3ccccc3)OC2C(OC)C1OC(=O)c1ccccc1 (stereo unspecified) | -3.05% | 0.85% | -14.1% | -37.6% | -2.05% | 7.55% |
| Cc1[nH]c(=O)c(C#N)c(C)c1-c1ccccc1 | 16.8% | -3.9% | -4.9% | 4.9% | -0.75% | 1.85% |
| CCN(CC)C(=O)CNC(=O)c1c2nc3c(C(=O)NCC(=O)N(CC)CC)ccc(C)c3oc-2c(C)c(=O)c1N | 16.9% | 33.9% | 8.95% | 32.9% | 10.9% | 30.6% |
| CC(C)(C)OC(=O)Cn1ncn(NC(=O)Cc2ccccc2)c1=S | -27.6% | -23.9% | 1.05% | -37.2% | -33.5% | -15.7% |
| CNC(=S)NNC(=O)c1ccncc1 | 11.4% | 10.7% | 13.6% | 18.6% | -0.65% | 13.3% |
| CCCCCCCCCCCCNC(=S)N/N=C/c1ccc(OC)cc1 | -19.1% | -10.5% | -16.8% | 13.3% | -8.4% | -28.2% |
| Cc1cc(Br)c(O)c(-c2cscn2)c1 | -17.6% | -34.8% | 11.8% | 28.9% | 16.8% | 3% |
| O=C(Nc1ccccc1)c1ccccc1Cl | 24.5% | -0.15% | 0.35% | 2.8% | -3.05% | 12.3% |
| CC(C)(C)CC(C)(C)c1ccc(OCCOc2ccccc2NS(=O)(=O)c2ccc(N)cc2)cc1 | 47.5% | -0.35% | 33.6% | 1.1% | 10.1% | 23.6% |
| NC(=O)Nc1ccc(Cc2ccc(NC(N)=O)cc2)cc1 | -15.4% | -26.8% | 10.7% | 10.8% | 12.9% | 12.3% |
| O=c1ccc(=O)c2c(=O)c3cc4[nH]c5ccccc5[nH]c4cc3c(=O)c12 | 2.25% | -7.05% | 0.55% | 1.85% | -5.6% | 5.2% |
| CC(C)CCC[C@@H](C)[C@H]1CC[C@H]2C3=CC=C4C[C@H](OC(=O)c5ccccc5)CC[C@]4(C)[C@H]3CC[C@]12C | 0.4% | 5.5% | 11% | 3.7% | -1.25% | -10.2% |
| CCOC(=O)/C(C#N)=C/c1ccccc1OC | 35.6% | 38.9% | 31.9% | 10.5% | 47.5% | 47.5% |
| OCC1OCOC1C1OCOC1CO (stereo unspecified) | 0.55% | 4.35% | 3.95% | 2.9% | -2.55% | -3.45% |
| COC(=O)C(CCc1ccc([N+](=O)[O-])cc1)(CCc1ccc([N+](=O)[O-])cc1)C(=O)OC | 19.2% | 3.25% | 4.15% | -17.9% | 24.2% | 34.9% |
| COc1ccccc1OCC(COC(=O)Nc1ccccc1)OC(=O)Nc1ccccc1 (stereo unspecified) | -44.2% | -27.2% | -30.4% | -0.6% | -17.6% | -17.8% |
| NC(N)=NC(N)=Nc1cccc(S(=O)(=O)c2cccc(N=C(N)N=C(N)N)c2)c1 | 8.1% | -0.55% | -0.1% | 12.8% | -3.95% | 13.2% |
| Cc1ccc(NC(=O)COc2cc(Cl)c(Cl)cc2Cl)cc1[N+](=O)[O-] | -8.55% | -9.1% | -6.6% | 10.2% | 0.1% | 0.4% |
| COc1cc(C(=O)C[n+]2ccccc2)ccc1O | 95.3% (active) | 86.2% (active) | 84.5% (active) | 97.2% (active) | 97.7% (active) | 99.5% (active) |
| COC(=O)C(NC(=O)c1ccccc1)C(c1c(O)cc(O)cc1O)P(=O)(OC)OC (stereo unspecified) | -4.75% | 10.3% | 12.4% | 3.35% | 1% | 18% |

| Structure (SMILES) | growth inhibition [1] | growth inhibition [2] | growth inhibition [3] | growth inhibition [4] | growth inhibition [5] | growth inhibition [6] |
| --- | --- | --- | --- | --- | --- | --- |
| C/C(=N\NC(=S)N1CCC(C)CC1)c1nccnc1C | 6.1% | 7.85% | 11.4% | 28.1% | 8.95% | 17.7% |
| Cc1cc(N(CCC#N)CCC#N)ccc1/C(N=Nc1ccc(Cl)cc1)=N\NC(=O)c1ccccc1 | 1.3% | -2.65% | -0.5% | -10.2% | -7.3% | -31.1% |
| S=c1cc(Cc2ccccc2)[nH]c(=S)[nH]1 | -1.2% | -11.1% | -6.15% | -7.75% | -14% | 4.85% |
| CCN(CC)Cc1cc(N=Nc2cccc3ccccc23)c2ccccc2c1O | 31.6% | 11.4% | 30.1% | 24.9% | -3.15% | 35.7% |
| O=C(OC(=O)c1cccc(Br)c1)c1cccc(Br)c1 | 10.2% | -10.5% | 26% | 34.8% | -5.7% | 1% |
| O=C(c1cccc([N+](=O)[O-])c1)N1CCCCC1 | 1.4% | -11.8% | 16.2% | -17.1% | 4.1% | -5.05% |
| CC(=O)N1C(OC(C)C)CC(C)N1c1ccccc1 (stereo unspecified) | -7.45% | -15.8% | -38.4% | 3.35% | -22.8% | -38.3% |
| Cc1cc2c(nn1)CCc1c-2no[n+]1[O-] | 3.15% | -32.1% | -10.4% | 22.5% | 3.45% | -2.8% |
| NS(=O)(=O)c1ccc(NCc2cnc3ccccc3c2)cc1 | -4.65% | -22.3% | 12% | -5.25% | 4.1% | 27.4% |
| O=C1OCc2nc3c(c(-c4ccccc4C(F)(F)F)c21)C(=O)OC3 | -40.1% | -66.6% | -59.3% | -0.85% | -35.4% | -39% |
| COc1ccc(/C=C2\SC(c3ccc(OC)cc3)N(NC(=O)Cc3ccccc3)C2=O)cc1 (stereo unspecified) | -14.2% | -34.8% | -6.9% | -63.2% | 1.1% | 1.15% |
| CCCCNCCCC | 2.15% | 2% | -27.1% | -3.65% | -8% | -16.6% |
| Cc1[nH]ccc(=O)c1OC(=O)C12CC3CC(CC(C3)C1)C2 | 15.8% | 16.6% | 36% | 19.2% | 2.7% | 23% |
| O=P(O)(Cc1ccccc1)OCC1(O)OCC(O)C(O)C1O (stereo unspecified) | -16.1% | -6.35% | -28.6% | 12.7% | -19.8% | -23.2% |
| NC1CC1 | -8.4% | -1.1% | -4.6% | -9.95% | 11.6% | -22.9% |
| c1ccc(CCCCCCc2ccccc2)cc1 | -33.9% | -22% | -8.5% | -6.55% | -14.6% | 1.3% |
| c1ccc(Cc2nnc(Cc3ccccc3)nn2)cc1 | 10.8% | 8.35% | 2.7% | 7.25% | 21.4% | 7% |
| O=C(O)c1ccc(F)cc1C(=O)O | 5.5% | 6% | 4.75% | 5.25% | 3.2% | 1.45% |
| CCOc1ccc2ccccc2c1N | 44% | 15.4% | 24.3% | 4.8% | 51.7% | 46.7% |
| CC1CC=C2CCCCC2(C)C1C (stereo unspecified) | 8.7% | 13.7% | 16.2% | -30.9% | -40.6% | 3.7% |
